Inconclusive results are not listed. Activity calls are given as the source filed them. The call rests on the fitted dose curve; in most records, active means well fitted inhibition curve with a large enough effect; inconclusive means small, poorly fitted or top-dose-only effect; inactive means no such curve, though single readings can be large or run the other way.
Assay: Primary qHTS for small molecule stabilizers of the endoplasmic reticulum resident proteome: Secreted ER Calcium Modulated Protein (SERCaMP) assay (AID 1508630)
Settings: SH-SY5Y GLuc-SERCaMP (Gaussia luciferase released on ER calcium loss) secretion, thapsigargin, luminescence; series mostly up to 38.4 µM
Source text: Assay Provider: Brandon K. Harvey Ph.D.
National Institute on Drug Abuse, National Institutes of Health, Baltimore, MD
Endoplasmic reticulum (ER) dysregulation is associated with human pathologies including neurodegenerative, cardiovascular, muscular, and diabetic conditions. Maintenance of ER calcium is critical for functions of the ER and its depletion can lead to loss of ER resident proteins, in a process termed exodosis. Therapeutic compounds capable of attenuating the redistribution of ER proteins under pathological conditions may slow or stop disease progression. To identify such compounds, we performed a quantitative high-throughput screen (qHTS) using the SERCaMP assay, which monitors secretion of ER resident proteins triggered by calcium depletion.
SERCaMP was initially developed as a reporter of ER calcium homeostasis using a Gaussia luciferase with a modified signal peptide and carboxy-terminus (GLuc-SERCaMP), modifications that confer secretion of the reporter in response to ER calcium depletion (Henderson et al., 2014). The assay was used to screen 9,501 compounds, including a collection of drugs approved by the FDA (US), EMA (EU), NHI (Japan), and HC (Canada) regulatory agencies (Huang et al., 2011). Since the SERCaMP reporter reflects the exodosis phenomenon (Trychta et al., 2018a), compounds identified in the screen have the potential to prevent exodosis by different mechanisms such as stabilizing ER calcium or augmenting ERS retrieval.
1. Henderson, M.J., Wires, E.S., Trychta, K.A., Richie, C.T., and Harvey, B.K. (2014). SERCaMP: a carboxy-terminal protein modification that enables monitoring of ER calcium homeostasis. Mol Biol Cell 25, 2828-2839.
2. Huang, R., Southall, N., Wang, Y., Yasgar, A., Shinn, P., Jadhav, A., Nguyen, D.T., and Austin, C.P. (2011). The NCGC pharmaceutical collection: a comprehensive resource of clinically approved drugs enabling repurposing and chemical genomics. Sci Transl Med 3, 80ps16.
3. Trychta, K.A., Back, S., Henderson, M.J., and Harvey, B.K. (2018a). KDEL Receptors Are Differentially Regulated to Maintain the ER Proteome under Calcium Deficiency. Cell Rep 25, 1829-1840 e1826.
SEQUENCE No. (1, 2, 3, etc.); […] (e.g., Cells, Incubation, Reagent, etc.); VALUE and DESCRIPTION.
1; Reagent; 5 uL; 1000 SH-SY5Y cells per wells
3; Compound; 23 nL; Control inhibitor / compound library
5; Reagent; 100 nM; Thapsigargin
7; Reagent; 1 uL; 0.5x coelenterazine
8; Detection; Luminescence; ViewLux imaging system
NOTES (numbers refer to sequence above)
1; SH-SY5Y human neuroblastoma cells stably expressing GLuc-SERCaMP (SH-SY5Y-GLuc-ASARTDL) cells were seeded in 1,536 well white tissue culture treated plates (Corning, Cat# 7464) in DMEM-high glucose-sodium pyruvate (ThermoFisher Scientific, Cat #10569) supplemented with 10% bovine growth serum (Hyclone), 10 U/ml penicillin (Gibco), 10 ug/ml streptomycin (Gibco), and 20 mM HEPES.
2; Assay plates were incubated for 5 hour at 37C in a humidified incubator containing 5% CO2.
3; qHTS libraries (23 nl, final concentrations of 1.53 uM, 7.67 uM, 38.3 uM) or controls (neutral control: DMSO, positive control: dantrolene) were added using a Kalypsis pin-tool Robotic System equipped with 1536 pinheads.
4; Cells were then incubated for 16 hours at 37C, 5% CO2.
5; Thapsigargin was added at 100 nM to deplete ER calcium stores.
6; Cells were incubated for 4 hour (37 °C, 5% CO2)
7; Gaussia luciferase in the medium was measured by adding 1 ul of 0.5x coelenterazine (final concentration 0.07x) prepared in Gaussia Luciferase Glow Assay Buffer (Pierce), without addition of the Cell Lysis Buffer Reagent.
8; Luminescence was measured using a ViewLux […] CCD imaging system (Perkin Elmer) equipped with clear filters. […] The same controls were also used for the calculation of the Z' factor, a measure of assay quality control, as previously described (Zhang et al., 1999). […]

Question: With `CCCN1CCC[C@@H]2Cc3nc(N)ncc3C[C@H]21` as the molecule, how does the outcome read?
Answer: The outcome was “inactive”.

Question: For `CNC(=O)c1ccc(N2C(=S)N(c3ccc(C#N)c(C(F)(F)F)c3)C(=O)C23CCC3)cc1F`, which outcome is on record?
Answer: Its outcome is “inactive”.

Question: For `COC[C@H]1OC(=O)c2coc3c2[C@@]1(C)C1=C(C3=O)C2CCC(=O)[C@@]2(C)C[C@H]1OC(C)=O` (stereo not given in full), which outcome is on record?
Answer: Its outcome is “inactive”.

Question: For `O=C(NC(O)C(Cl)(Cl)Cl)NC(O)C(Cl)(Cl)Cl` (stereo not given), which outcome is on record?
Answer: The outcome was “inactive”.

Question: With `CC[C@@H](CO)NC(=O)[C@@H]1C=C2c3cccc4c3c(cn4C)C[C@H]2N(C)C1` as the molecule, how does the outcome read?
Answer: The outcome was “inactive”.

Question: Which outcome does the source give for `CCC1(C2=NCCN2)Cc2ccccc2O1` (stereo not given) here?
Answer: The outcome was “inactive”.

Question: Which outcome does the source give for `CN(C)CCN(C)CCc1ccc(Cl)c(Cl)c1` here?
Answer: The outcome was “inactive”.

Question: For `Oc1cc(Cl)ccc1Oc1ccc(Cl)cc1Cl`, which outcome is on record?
Answer: The outcome was “inactive”.

Question: For `O=C(O)c1ccc2[nH]cc(CCCCN3CC=C(c4ccccc4)CC3)c2c1`, which outcome is on record?
Answer: The outcome was “inactive”.

Question: For `Clc1cccc(N2CCNCC2)c1`, which outcome is on record?
Answer: The outcome was “inactive”.

Question: For `CCCC(C)(COC(N)=O)COC(=O)NC(C)C` (stereo not given), which outcome is on record?
Answer: The outcome was “inactive”.

Question: With `CC(C)=CCOc1c2occc2cc2ccc(=O)oc12` as the molecule, how does the outcome read?
Answer: The outcome was “inactive”.

Question: For `C[C@@H]1O[C@@H](O[C@H]2C[C@@H](O)[C@]3(CO)[C@H]4[C@H](O)C[C@]5(C)[C@@H](C6=CC(=O)OC6)CC[C@]5(O)[C@@H]4CC[C@]3(O)C2)[C@H](O)[C@H](O)[C@H]1O`, which outcome is on record?
Answer: The outcome was “inactive”.

Question: Which outcome does the source give for `CC(=O)[C@H]1CC[C@H]2[C@@H]3CC[C@H]4C[C@H](O)CC[C@]4(C)[C@H]3C(=O)C[C@]12C` here?
Answer: Its outcome is “inactive”.

Question: Which outcome does the source give for `C[C@H]1O[C@@H](O[C@H]2[C@@H](O)C[C@H](O[C@H]3[C@@H](O)C[C@H](O[C@H]4CC[C@@]5(C)[C@H](CC[C@@H]6[C@@H]5CC[C@]5(C)[C@@H](C7=CC(=O)OC7)CC[C@]65O)C4)O[C@@H]3C)O[C@@H]2C)C[C@H](O)[C@@H]1O` here?
Answer: The outcome was “inactive”.

Question: Which outcome does the source give for `O=[N+]([O-])c1cc([As](=O)(O)O)ccc1O` here?
Answer: The outcome was “inactive”.

Question: With `Nc1ccncc1` as the molecule, how does the outcome read?
Answer: Its outcome is “inactive”.

Question: Which outcome does the source give for `Fc1ccc(C(OCCN2CCN(CCCc3ccccc3)CC2)c2ccc(F)cc2)cc1` here?
Answer: Its outcome is “inactive”.

Question: For `CCC(C(N)=O)N1CCCC1=O` (stereo not given), which outcome is on record?
Answer: The outcome was “inactive”.

Question: With `CC(=O)[C@H]1CC[C@H]2[C@@H]3CC[C@H]4C[C@](C)(O)CC[C@]4(C)[C@H]3CC[C@]12C` as the molecule, how does the outcome read?
Answer: The outcome was “inactive”.

Question: For `O=c1oc2ccccc2c(O)c1C(CC(O)c1ccc(-c2ccc(Br)cc2)cc1)c1ccccc1` (stereo not given), which outcome is on record?
Answer: The outcome was “inactive”.

Question: Which outcome does the source give for `O=P1(NCCCl)OCCCN1CCCl` (stereo not given) here?
Answer: Its outcome is “inactive”.

Question: For `COc1ccc(C(CN(C)C)C2(O)CCCCC2)cc1` (stereo not given), which outcome is on record?
Answer: The outcome was “inactive”.

Question: For `NN=C(N)N`, which outcome is on record?
Answer: The outcome was “inactive”.

Question: For `C=CCN1CC[C@]23c4c5ccc(O)c4O[C@H]2C(=O)CC[C@@]3(O)[C@H]1C5`, which outcome is on record?
Answer: The outcome was “inactive”.

Question: With `O=C1CC[C@@]2(O)[C@H]3Cc4ccc(O)c5c4[C@@]2(CCN3CC2CC2)[C@H]1O5` as the molecule, how does the outcome read?
Answer: The outcome was “inactive”.

Question: For `C[C@]12CC[C@H]3[C@@H](CCC4=CC(=O)CC[C@@H]43)[C@@H]1CC[C@@H]2OC(=O)CCc1ccccc1`, which outcome is on record?
Answer: The outcome was “inactive”.

Question: Which outcome does the source give for `CC(O)(CS(=O)(=O)c1ccc(F)cc1)C(=O)Nc1ccc(C#N)c(C(F)(F)F)c1` (stereo not given) here?
Answer: Its outcome is “inactive”.

Question: For `Cc1cccc(C)c1NC(=O)CN1CCCC1=O`, which outcome is on record?
Answer: The outcome was “inactive”.

Question: With `CN1C(=S)CN=C(c2ccccc2)c2cc(Cl)ccc21` as the molecule, how does the outcome read?
Answer: Its outcome is “inactive”.

Question: For `O=c1[nH]c2ccccc2n1CCCN1CCC(n2c(=O)[nH]c3cc(Cl)ccc32)CC1`, which outcome is on record?
Answer: The outcome was “inactive”.

Question: With `O=C1NCN(c2ccccc2)C12CCN(CC1COc3ccccc3O1)CC2` (stereo not given) as the molecule, how does the outcome read?
Answer: The outcome was “inactive”.

Question: For `CC[N+](CC)(CC)CC`, which outcome is on record?
Answer: Its outcome is “inactive”.

Question: For `FC(F)(F)c1cccc(C2=CCN(CCc3ccc4ccccc4c3)CC2)c1`, which outcome is on record?
Answer: The outcome was “inactive”.

Question: Which outcome does the source give for `Cc1sc2c(c1C)C(c1ccc(Cl)cc1)=N[C@@H](CC(=O)OC(C)(C)C)c1nnc(C)n1-2` here?
Answer: The outcome was “inactive”.

Question: Which outcome does the source give for `CCC(COC(=O)c1cc(OC)c(OC)c(OC)c1)(c1ccccc1)N(C)C` (stereo not given) here?
Answer: Its outcome is “inactive”.

Question: With `COc1ccc(Cc2nccc3cc(OC)c(OC)cc23)cc1OC` as the molecule, how does the outcome read?
Answer: The outcome was “inactive”.

Question: Which outcome does the source give for `Cn1cc(C2=C(c3cn(C4CCN(Cc5ccccn5)CC4)c4ccccc34)C(=O)NC2=O)c2ccccc21` here?
Answer: Its outcome is “inactive”.

Question: For `C#CCOC(C(=O)OCCN(C)C)(c1ccccc1)c1ccccc1`, which outcome is on record?
Answer: Its outcome is “inactive”.

Question: With `c1ccc(C2CC2)c(OCC2=NCCN2)c1` as the molecule, how does the outcome read?
Answer: The outcome was “inactive”.

— PubChem BioAssay (NCATS)
